Data published in PubChem BioAssay (Tox21).
Inconclusive results are not listed. Where a call stands in place of a potency, no number is given. Values without a mark were called inactive. Active and inactive are the calls of the source.

Target: Glucocorticoid receptor (Homo sapiens) (UniProt P04150)
Assay: qHTS assay to identify small molecule agonists of the glucocorticoid receptor (GR) signaling pathway (AID 720691; active = well fitted activation curve with a large enough effect in the signal ratio in the repeat runs, not every such curve was filed as active; the % refers to the signal ratio)
Conditions: GR-bla HeLa, beta-lactamase reporter ratio, 18 h; series mostly up to 62.4 µM; activation: at the top concentration
Summary of the method: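 Compounds in DMSO, alongside positive controls, were added to GR-bla HeLa reporter cells and incubated 18 h at 37 C; GRE-driven beta-lactamase was detected by fluorescence after 2 h with FRET substrate at room temperature.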

Sequence of Glucocorticoid receptor (Homo sapiens) (P04150 whole entry, looked up): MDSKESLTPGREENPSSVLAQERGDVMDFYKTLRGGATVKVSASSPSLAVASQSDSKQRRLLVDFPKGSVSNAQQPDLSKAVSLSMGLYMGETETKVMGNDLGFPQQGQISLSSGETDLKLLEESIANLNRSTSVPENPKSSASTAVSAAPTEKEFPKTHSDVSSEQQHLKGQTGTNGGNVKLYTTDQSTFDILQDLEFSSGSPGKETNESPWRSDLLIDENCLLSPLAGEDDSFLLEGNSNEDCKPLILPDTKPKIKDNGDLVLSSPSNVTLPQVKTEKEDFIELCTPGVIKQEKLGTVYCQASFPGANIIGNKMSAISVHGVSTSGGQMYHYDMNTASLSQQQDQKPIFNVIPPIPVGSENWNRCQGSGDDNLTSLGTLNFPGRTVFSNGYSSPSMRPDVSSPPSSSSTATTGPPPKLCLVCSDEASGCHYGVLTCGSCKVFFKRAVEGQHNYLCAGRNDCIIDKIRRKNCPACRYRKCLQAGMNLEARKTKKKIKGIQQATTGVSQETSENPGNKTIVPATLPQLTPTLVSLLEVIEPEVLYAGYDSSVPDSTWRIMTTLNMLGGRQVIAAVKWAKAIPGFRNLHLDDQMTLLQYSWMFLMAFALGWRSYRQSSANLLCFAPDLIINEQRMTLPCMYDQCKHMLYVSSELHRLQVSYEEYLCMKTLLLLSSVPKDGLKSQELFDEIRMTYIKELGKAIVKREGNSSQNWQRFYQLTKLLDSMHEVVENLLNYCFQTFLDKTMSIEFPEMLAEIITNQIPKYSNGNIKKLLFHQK

SMILES | outcome | activation
COC(=O)NC(=S)Nc1ccccc1NC(=S)NC(=O)OC | inactive | –
CCCCCOC(=O)c1ccccc1C(=O)OCCCCC | inactive | –
Clc1ccc(Cl)cc1 | inactive | –
C=C(C)CCl | inactive | –
CC(C)(Cl)Cl | inactive | –
O=S(=O)(c1ccc(O)cc1)c1ccc(O)cc1 | inactive | –
O=NN1CCCCCCC1 | inactive | –
Cc1cc(-c2cc(C)c(N)c(C)c2)cc(C)c1N | inactive | –
BrCCBr | inactive | –
COP(N)(=O)SC (centres undefined) | inactive | –
CC(C)(C)C(O)(CCc1ccc(Cl)cc1)Cn1cncn1 (centres undefined) | – | -10.2% [at 79.2 µM]
Cn1cc(-c2ccccc2)c(=O)c(-c2cccc(C(F)(F)F)c2)c1 | inactive | –
CC(NC(C)(C)C)C(=O)c1cccc(Cl)c1 (centres undefined) | inactive | –
c1cc2c3c(cccc3c1)CC2 | inactive | –
CCOP(=S)(OCC)SCCSCC | inactive | –
CCCN(CCC)N=O | inactive | –
c1ccc(-c2ccccc2)cc1 | inactive | –
ClCc1cccnc1 | inactive | –

Target: Glucocorticoid receptor (Homo sapiens) (UniProt P04150)
Assay: qHTS assay to identify small molecule antagonists of the glucocorticoid receptor (GR) signaling pathway (AID 720692; active = well fitted inhibition curve with a large enough effect in the signal ratio in the repeat runs, not every such curve was filed as active; the % refers to the signal ratio; also: potency is read from the fitted curve at half-maximal effect)
Conditions: GR-bla HeLa, beta-lactamase FRET ratio, dexamethasone-stimulated, 18 h; series mostly up to 58.5 µM; activity change, negative = inhibition: at the top concentration
Summary of the method: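 In a 1536-well cell format, compounds were added 4 h after seeding GR-bla HeLa cells, together with dexamethasone at 5 nM final; reporter activity was measured by FRET-substrate fluorescence following 18 h at 37 C.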

SMILES | Potency | activity change, negative = inhibition
COC(=O)NC(=S)Nc1ccccc1NC(=S)NC(=O)OC | inactive | –
CCCCCOC(=O)c1ccccc1C(=O)OCCCCC | – | 1.36%
CC(C)C1(C)N=C(c2nc3ccccc3cc2C(=O)O)NC1=O (centres undefined) | inactive | –
Clc1ccc(Cl)cc1 | inactive | –
O=NN1CCCCCCC1 | – | 6.07%
CCCCCCCCCCCC#N | inactive | –
CC(C)(C)C(O)(CCc1ccc(Cl)cc1)Cn1cncn1 (centres undefined) | 43.6 µM (active) | –
O=C(O)c1ccccn1 | inactive | –
Cn1cc(-c2ccccc2)c(=O)c(-c2cccc(C(F)(F)F)c2)c1 | inactive | –
CC(NC(C)(C)C)C(=O)c1cccc(Cl)c1 (centres undefined) | inactive | –
CCN(CC)c1ccccc1 | – | 1.58%
c1cc2c3c(cccc3c1)CC2 | inactive | –
CCN(CC)CCO | inactive | –
CCCN(CCC)N=O | inactive | –
c1ccc(OP(Oc2ccccc2)Oc2ccccc2)cc1 | inactive | –
ClCc1cccnc1 | – | -1.44%
